ChEMBL document CHEMBL4513216, “Probing the Open Global Health Chemical Diversity Library for Multistage-Active Starting Points for Next-Generation Antimalarials” (ACS Infect Dis, 2020)
Screen size: about 65,000 compounds; about 2,100 (3.2%) showed an effect of 50% or more. The median lay at about -52%. This is one part of a sample in which strong results are shown more often than they occur.

Tested on: Plasmodium falciparum
Assay: Screen against P. falciparum Asexual Blood Stage (ABS), at 5uM
Type: functional, Dd2
Settings: tested at 5 uM

| Structure (SMILES) | INHIBITION |
| --- | --- |
| COc1cccc(COCC(=O)N2CCCC2Cn2cccn2)c1 (stereo not drawn) | -10.1% |
| CN(CC(F)(F)F)C(=O)CNC(=O)N1CCCC(N(C)C)C1 (stereo not drawn) | -126% |
| c1cc(CN2CCCC2)cc(-n2ccnc2-c2ccncc2)c1 | 6.67% |
| NC(=O)C1CCCN1Cc1cccc(NC(=O)c2cc(Cl)cc(Cl)c2)c1 (stereo not drawn) | -51% |
| COc1c(CNC2CCc3cc(F)ccc32)c(C(C)C)nn1C (stereo not drawn) | 59.7% |
| CC1CCN(CCNC(=O)c2ccn(-c3ccc(F)cc3)n2)CC1 | 60.9% |
| O=C(NCCc1ccn(-c2ccccc2)n1)N1CCCC(CO)C1 (stereo not drawn) | -78.9% |
| Cc1cc2n(n1)CC(CNCc1cnn(-c3ccccc3)c1)CN2 (stereo not drawn) | -71.4% |
| O=C(C1CCC1)N1C[C@@H]2CN(Cc3ccncc3)C(=O)[C@@H]2C1 | -74.3% |
| CC(=O)N1CC[C@H](c2nc3cc(C)ccc3o2)C1 | -68.8% |
| CCN(c1ccc(C(=O)NCc2cc[nH]n2)cc1)C(C)C | 60.1% |
| Cc1n[nH]cc1CNC1CCN(c2cccc(C(F)(F)F)c2)CC1 | 62.8% |
| CCN1CCCN(C(=O)c2ccc(NC(=O)CC(C)C)c(C)c2)CC1 | -98.5% |
| CCS(=O)(=O)CC(=O)NCC1(c2c(F)cccc2F)CCCC1 | -90.7% |
| Cc1nc(CNCC(C)c2nc3ccccc3o2)cs1 (stereo not drawn) | -109% |
| COc1ccccc1NC(=O)N(CCO)Cc1ccsc1 | -19.5% |
| COCc1nc(CNC(=O)C(C)n2ccnc2C(C)C)no1 (stereo not drawn) | -14.3% |
| O=C([C@H]1CCCO1)N1CCOC2(CCCN(c3ncccc3F)C2)C1 (stereo partly drawn) | -9.29% |
| COc1nn(C)c2c1CCCN(C(=O)c1ccc3ccccc3n1)C2 | -94.4% |
| CCO[C@H]1CC[C@H]2[C@@H]1OCCN2C(=O)COc1ccccc1 | -106% |
| N[C@H]1CN(Cc2cnc(N3CCCC3)nc2)C[C@@H]1C1CC1 | -9% |
| CC(C)(C)OC(=O)NC1CCCN(Cc2cccc(O)c2)C1 (stereo not drawn) | 51.7% |
| Cc1cnn(C2CN(CC(O)c3ccc(F)cc3)C2)c1 (stereo not drawn) | 57.4% |

| Structure (SMILES) | INHIBITION |
| --- | --- |
| CCc1cnc(N)nc1NCCc1ccc(OC)cc1OC | -6.25% |
| O=C1NCC2(CCCN(Cc3ccccc3F)C2)Oc2ccccc21 (stereo not drawn) | -20.4% |
| CC(=O)N1CCN(CCNS(=O)(=O)c2cc(F)cc(F)c2)CC1 | -113% |
| COCCn1cncc1CN1CCCC(C)(c2ccccc2)C1 (stereo not drawn) | 61.5% |
| CC(=O)NCCNC(=O)c1cc(COc2ccccc2)[nH]n1 | -173% |
| Cc1nc2c(c(N(C)Cc3ccccc3-n3cccn3)n1)CCNCC2 | -3.02% |
| Cc1cnn(CC2CCCN2Cc2nc3ccccc3nc2C)c1 (stereo not drawn) | -88.9% |
| Cc1cccc(CN2CCCCC2c2n[nH]cc2-c2cc(C)no2)c1 (stereo not drawn) | 52% |
| Cc1ccc(-c2nnc(CN3CCc4nn(C)c(=O)cc4C3)o2)cc1 | -38.4% |
| CCN(C)CC(=O)N1CCc2nc(NC)nc(C(=O)N3CCCC3)c2C1 | -14.4% |
| CC(C)Cn1cncc1CNC(=O)c1cccc(CC2CCNCC2)c1 | -83.2% |
| Cc1ccc2cccc(S(=O)(=O)N(C)CC3CCN(C)C3)c2n1 (stereo not drawn) | 37.8% |
| Cn1cccc1C(=O)N1CCO[C@H]2[C@H](OCc3cccnc3)CC[C@@H]21 | -57.2% |
| CCCn1ncc(CN2C[C@@H]3CCCN3C[C@@H]2Cc2ccccc2)c1C | 63.8% |
| CNC(=O)CN1CCCC(Cc2ccccc2OC)C1 (stereo not drawn) | 61.9% |
| NC(=O)c1cc(C2CCCN(CCOc3ccc(F)cc3)C2)n[nH]1 (stereo not drawn) | 52.4% |
| Cn1cccc1-c1cc(C(=O)NCCCc2csc(N)n2)[nH]n1 | -75.5% |
| Cc1cc(NCC2CC(=O)Nc3ccccc32)nc(C)n1 (stereo not drawn) | -151% |
| COCCOCC1(CNCc2ccc(F)cc2)C[C@@H](O)[C@@H](O)C1 (stereo partly drawn) | 63.6% |
| O=C(c1ccc2c(c1)CCCC2)N1CCN(c2cnccn2)CC1 | 45% |
| O=C(c1cscn1)N1CCC[C@]2(C[C@H](OCC3CC3)CO2)C1 | -132% |
| NC(=O)[C@@H]1Cc2ccccc2CN1S(=O)(=O)N1CCCCC1 | -124% |
| Cc1c(C)n(Cc2ccncc2)c2nc3c(c(N)c12)CCCC3 | -12.1% |

| Structure (SMILES) | INHIBITION |
| --- | --- |
| O=C1CNc2ncnc(N3CCN(Cc4cccc(F)c4)CC3)c2N1 | -56.6% |
| Cc1nccn1[C@@H]1CC[C@@H](N(C)S(=O)(=O)c2cccc(F)c2)[C@H]1O | -107% |
| CCN1CCN(c2ccc(F)cc2C(C)NCc2noc(C)n2)CC1 (stereo not drawn) | 53.9% |
| O=C(CNCC1(O)CCCN(Cc2cccc(F)c2F)C1=O)NC1CC1 (stereo not drawn) | -93.9% |
| O=C(NCc1ccccn1)[C@@H]1COC[C@H]2CN(c3ncccn3)C[C@H]21 | -20.1% |
| CC(=O)Nc1ccc(OCc2noc(C(=O)N3CCCCCC3)n2)cc1 | -83.9% |
| CC1N(C)C(=O)COC12CCN(Cc1ccsc1)CC2 (stereo not drawn) | -52.9% |
| O=C1NC(c2ccccc2)=N[C@@]12CC[C@@H]1CN(Cc3ccoc3)C[C@@H]12 | 59.6% |
| CC(C)NC(=O)[C@H]1C[C@@H]2[C@@H](C1)OCCN2Cc1cccs1 | -20.5% |
| O=C1COC2(CCN(CC3CC3)CC2)CN1c1ccsc1 | -43% |
| CCC(NC(=O)NCc1cccc(N(C)C)n1)c1nccs1 (stereo not drawn) | -84.7% |
| O=C(c1ccc(F)cc1)N1CC[C@H]2[C@H]1CCN2CC1CCOCC1 | -112% |
| Cc1nc(CN2CC[C@@H](OCC3CC3)[C@@H]2Cc2cccnc2)cs1 | 6.96% |
| CCCn1ncc(-c2ccnc(NC3CCSC3)n2)c1C (stereo not drawn) | -10.1% |
| CC(=O)N1CCCC(c2nc(N(C)C)ncc2-c2cccc(F)c2)C1 (stereo not drawn) | -1.35% |
| CCN(C)S(=O)(=O)NCC1CCN(Cc2ccccc2C)CC1 | 11.6% |
| O=C(O)c1cn(CC2CCCN(c3nccc4occc34)C2)nn1 (stereo not drawn) | -30.1% |
| CCOc1ccc(Cl)cc1C(C(=O)O)N1CCCC1 (stereo not drawn) | 2.39% |
| O=C(NCC1CCCCC1)NC1CCCc2c1cnn2CCO (stereo not drawn) | -133% |
| Cc1cnn(CCNCc2c(C)nn(Cc3ccccc3)c2C)c1 | 34.2% |
| Cc1ccc(CN(CCCn2ccnc2)Cc2c[nH]cn2)s1 | 21.2% |
| CC(C)Nc1nc(N2CCCC2)nc2c1CN(S(C)(=O)=O)CC2 | 50.6% |
